Holding throughout (assay): NCI-60 one-dose screen, 48 h (100 = growth as untreated, 0 = no growth, -100 = all killed)
Common to all, as to details: 10 µM unless noted

For assay [1], the system named is NCI-H226 lung.
In assay [2] the test system is NCI-H322M lung.
For assay [3], the system named is HOP-62 NSCLC.
In assay [4] the test system is NCI-H460 lung.
Assay [5] relates to HOP-92 NSCLC.
Assay [6] relates to NCI-H522 lung.
Assay [7] relates to A549/ATCC NSCLC.
For assay [8], the system named is 786-0 renal.
For assay [9], the system named is COLO 205 colon.
The subject of assay [10] is DU-145 prostate.
The test system of assay [11] is K-562 leukemia.
Assay [12] concerns MALME-3M melanoma.
Assay [13] concerns MDA-MB-231 breast.
Assay [14] concerns RXF 393 renal.
For assay [15], the system named is SF-268 CNS.
In assay [16] the test system is SF-295 CNS.
Assay [17] concerns SF-539 CNS.
Assay [18] deals with UACC-257 melanoma.
Assay [19] deals with M14 melanoma.

About 83,000 compounds went through this panel and 20% of them were active in at least one assay; those are over-represented in the sample as a whole.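 Plates (96-well) were seeded with cells, treated with compound at one concentration, and incubated for 48 hours before percent growth was determined.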 A number with no mark means an inactive call. Activity calls are given as the source filed them. Rule for the calls: active = growth percent below 10; inactive = the rest.

In the case of `NC(=S)Cc1ccccc1`, the growth in assay [1] is 96.8%; in assay [2], 98.3%; in [3] it was 98.1%; in assay [4], 106%; in [5], 108%; in assay [6], 92%. For the same molecule, the growth in assay [7] was 99.7%; in [8] it was 99.6%; in [9] it was 108%; in [10], 104%; in assay [11] it was 97.1%; in assay [12], 92.7%. The growth in assay [13] was 101%; in assay [14], 116%; in assay [15], 99.8%; in assay [16], 91.9%; in [17] it was 95.5%; in [18] it was 103%. In assay [19], the growth is 98.6%.
As for `O=C(NCc1ccccc1)C(Cl)Cl`, the growth in [1] is 93.3%; in assay [2], 102%; in assay [3], 98.6%; in [4] it was 108%; in assay [5], 95.1%; in assay [6], 101%. For the same molecule, the growth in assay [7] is 97.4%; in assay [8], 104%; in [9], 116%; in assay [10], 110%; in [11] it was 108%; in assay [12] it was 101%. The growth was 102% in assay [13]; 107% in [14]; 99.7% in [15]; 95.7% in assay [16]; 97.4% in [17]; 102% in [18]. Also, the growth in assay [19] was 101%.
Turning to `CCN(CC)c1ccc2cc(C(Nc3ccc(Cl)cc3)c3nnnn3C(C)(C)C)c(=O)oc2c1` (stereo not given), the growth in [1] is 82.9%; in assay [2], 93.8%; in [3], 99.5%; in [4], 84.1%; in assay [5], 76.9%; in assay [6], 79.5%. Besides, the growth is 77.9% in [7]; 94% in [8]; 114% in assay [9]; 93.6% in assay [10]; 78.9% in assay [11]; 98.1% in assay [12]. The growth in [13] was 90.8%; in [14], 86.9%; in assay [15], 80.6%; in assay [16], 95.9%; in assay [17] it was 94.8%; in [18] it was 92.2%. Further, the growth in assay [19] is 97.6%.
For the molecule `COc1cc(-c2cc(-c3ccc(Nc4ncnc5cc(Cl)ccc45)cc3)nc(N3CCCCC3)n2)cc(OC)c1OC`, the growth in [1] is 99.3%; in [2], 95.5%; in assay [3] it was 84.7%; in assay [4], 94.7%; in [5], 92%; in assay [6], 75.3%. Besides, the growth in [7] was 84.7%; in [8] it was 98.9%; in assay [9] it was 110%; in assay [10], 102%; in assay [11] it was 92.3%; in [12] it was 95.1%. Moreover, the growth in assay [13] was 92%; in [14], 106%; in assay [15], 88.4%; in [16], 104%; in assay [17] it was 93.6%; in assay [18], 111%. For the same molecule, the growth in assay [19] is 106%.
As to `CCC(C)[C@H](NC(=O)NC(=O)NC(=O)CI)C(=O)OC` (stereo not given in full), the growth in assay [1] is 86.7%; in assay [2] it was 106%; in assay [3], 87.9%; in [4] it was 95.6%; in [6], -86.5% (active); in assay [7] it was 91.9%. The growth was -50.3% (active) in [8]; 10.8% in assay [9]; 108% in assay [10]; 6.27% (active) in assay [11]; -44.9% (active) in [12]; 46.8% in [13]. In addition, the growth in [14] is 85.3%; in [15] it was 94.3%; in assay [16], 89.4%; in [17], 91.5%; in assay [18] it was 85%.
For the molecule `COc1ccc(CC(C#N)c2ccc(Cl)cc2)cc1` (stereo not given), the growth in [1] is 87.5%; in [2], 93.9%; in assay [3], 74.3%; in assay [4] it was 83.7%; in assay [5], 83.8%; in [6], 78.1%. Further, the growth was 79.1% in [7]; 87% in [8]; 94% in assay [9]; 77.3% in assay [10]; 41.6% in [11]; 89.3% in assay [12]. Further, the growth in [13] was 79.7%; in assay [14] it was 92.1%; in assay [15] it was 78%; in assay [16], 78.9%; in [17] it was 85.1%; in assay [18] it was 91.7%. Besides, the growth in [19] is 73.3%.
Take `CCOc1ccc(/C=C(\C#N)c2cc3ccccc3[nH]2)cc1`: the growth in assay [1] was 90%; in [2], 87.1%; in [3], 54.7%; in assay [4], 36.2%; in assay [5] it was 87.4%; in [6], 32.8%. Moreover, the growth in [7] was 38%; in [8] it was 89.5%; in assay [9], 49.4%; in assay [10], 81%; in assay [11], 15.3%; in [12], 60%. Further, the growth is 71.9% in assay [13]; 58.6% in assay [14]; 84.2% in assay [15]; 58.3% in assay [16]; 68.3% in assay [17]; 79.2% in [18]. Also, the growth in [19] was 39%.
As to `COc1c(C(C)=O)c(OCCCCOc2c(C(C)=O)c(OC)c3ccoc3c2OC)c(OC)c2occc12`, the growth in [1] was 65.4%; in assay [2], 85.2%; in [3], 117%; in [4] it was 80.1%; in assay [5], 57.3%; in assay [6], -7.73% (active). Further, the growth in assay [7] is 64.7%; in assay [8], 89%; in assay [9], 77%; in assay [10], 116%; in assay [11] it was 54.3%; in assay [12], 48.8%. Also, the growth in [13] is 82.7%; in assay [14] it was 80.7%; in assay [15] it was 84.3%; in [16], 19.7%; in [17], 105%; in assay [18], 73.3%. Besides, the growth in assay [19] was 99.3%.

These data come from PubChem BioAssay (NCI).
